In article PMC5540273 (PLoS ONE, 2017):

How the values were obtained:
Settings in all cases: concentration: 1 μM, replicates: in singlicate; n = 1
CDK4 = tested on: CDK4
CDK5 = tested on: CDK5
CDK7 = tested on: CDK7
CDK8 = tested on: CDK8
CDK9 = tested on: CDK9
CDKL1 = tested on: CDKL1
CDKL2 = tested on: CDKL2
CDKL3 = tested on: CDKL3
CDKL5 = tested on: CDKL5
CHEK1 = tested on: CHEK1
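Further: KINOMEscan kinase panel screen.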

SMILES	%Inh (CDK4) [%]	%Inh (CDK5) [%]	%Inh (CDK7) [%]	%Inh (CDK8) [%]	%Inh (CDK9) [%]	%Inh (CDKL1) [%]	%Inh (CDKL2) [%]	%Inh (CDKL3) [%]	%Inh (CDKL5) [%]	%Inh (CHEK1) [%]
Fc1cc(Cl)ccc1Nc1ccnc2cc(-c3ccc(CN4CCCCC4)o3)ccc12 [GW560116]	35	0	0	28	0	0	2	0	0	0
Cc1cccc(-c2cc(Nc3ccncc3)c3ccccc3n2)n1 [GSK223675]	0	0	0	0	4	0	5	0	1	0
COc1ccccc1CNC(=O)c1cc(C(=O)c2ccccc2C)c[nH]1 [GSK364507]	0	9	0	5	0	10	16	0	0	0
COc1cccc(NC(=O)NC2CCN(c3ccnc(Nc4ccc(F)cc4)n3)C2)c1 (centres unmarked) [GSK1379721]	0	0	0	61	14	5	61	0	7	2
O=C(Nc1n[nH]c2nc(-c3nccs3)c(Br)cc12)C1CCCC1 [SB-742609]	81	0	73	0	100	0	88	0	0	0
COc1ccc(CNC(=O)NC2CCN(c3ccnc(Nc4cc(OC)c(OC)c(OC)c4)n3)C2)cc1 (centres unmarked) [GSK1379748]	36	0	0	51	0	15	20	0	0	0
Cc1cccc(-c2nc(C)cc(Nc3ccncc3)n2)n1 [GSK257997]	28	0	0	0	95.9	3	0	0	6	0
COc1cc2ncn(-c3cc(OCC4CCCO4)c(C(N)=O)s3)c2cc1OC (centres unmarked) [GSK204607]	13	0	4	32	0	11	1	0	0	0
Cc1c(Cn2ccn3c(=O)cc(N4CCOCC4)nc23)cccc1C(F)(F)F [GSK2289044]	4	0	0	0	0	3	10	0	16	0
COc1ccc2nc(-c3cccc(C)n3)nc(Nc3ccncc3)c2c1 [GSK204919]	0	0	0	7	0	4	24	0	0	10
Cc1cccc(-c2nc(Nc3ccncc3)c3ccccc3n2)n1 [GW855857]	0	0	0	65	0	47	10	0	0	0
O=C1NC(=O)C(N2CCc3ccccc32)=C1c1ccccc1Cl [SB-373598]	27	0	29	25	8	18	23	4	0	2
Cc1c(O)cccc1Nc1ccnc2ccc(C(F)(F)F)cc12.Cl [GW466413]	33	0	0	18	0	0	5	0	0	0
Cc1ccc(C(=O)Nc2ccc(Nc3ccnc4cc(-c5ccccn5)ccc34)cc2O)cc1.Cl [GW440146]	32	0	0	23	0	0	18	0	2	0
COc1cccc(-c2cc(-c3c[nH]nc3-c3ccccn3)ccn2)c1 [GW680338]	31	0	0	44	0	0	0	23	0	0
COc1ccc(Nc2nccc(NCCNC(=O)Nc3ccccc3F)n2)cc1 [GSK1379901]	0	0	0	0	1	4	9	0	3	0

SMILES	%Inh (CDK4) [%]	%Inh (CDK5) [%]	%Inh (CDK7) [%]	%Inh (CDK8) [%]	%Inh (CDK9) [%]	%Inh (CDKL1) [%]	%Inh (CDKL2) [%]	%Inh (CDKL3) [%]	%Inh (CDKL5) [%]	%Inh (CHEK1) [%]
Cc1ccc(NC(=O)Nc2cccc(Cl)c2)cc1-c1ccc(C(=O)Nc2ccncc2)cc1 [GSK1398468]	0	0	0	0	0	13	52	0	0	0
COc1cc(Nc2nccc(N3CCC(NC(=O)Nc4cc(C)ccc4C)C3)n2)cc(OC)c1OC (centres unmarked) [GSK1379762]	0	0	0	20	0	0	41	0	7	25
Cc1ccc(NC(=O)Nc2cc(C(C)(C)C)nn2-c2ccccc2)cc1 [GSK1014915]	0	8	0	58	14	15	13	0	14	24
Cc1cc(N2Cc3ccccc3C2)nc(Nc2ccc(S(=O)(=O)N3CCOCC3)cc2)n1.Cl [GSK1669917]	0	0	0	33	0	0	0	0	6	0
Cl.NC(=O)c1cccc(Nc2nccc(Nc3ccc(Oc4cccc(Cl)c4)c(Cl)c3)n2)c1 [GW659008]	48	0	0	28	0	9	23	0	0	0
COC(=O)c1c(-c2ccccc2)c2cc(OC)ccc2c(=O)n1Cc1ccccc1	0	11	15	7	9	3	13	12	0	0
COc1ccc(C2=C(Nc3cccc(C(=O)O)c3)C(=O)NC2=O)cc1 [SB-390765]	51	16	3	0	1	0	37	0	13	0
CS(=O)(=O)c1ccc(-c2c(-c3ncn[nH]3)sc(N3CCOCC3)c2C#N)cc1	1	38	31	18	6	22	7	13	0	0
O=c1cc(N2CCOCC2)nc2n(Cc3cccc(Cl)c3Cl)ccn12 [GSK2286295]	0	0	0	0	14	0	7	0	2	0
O=C(Nc1n[nH]c2nc(-c3nccs3)c(Br)cc12)C1CC1 [SB-742251]	44	0	12	25	0	24	92.3	0	0	0
CC(C)(C)c1ccc(C(=O)Nc2cn3cc(-c4cccnc4)ccc3n2)cc1	0	3	35	6	12	39	6	20	0	25
C[C@@H]1CCCCN1c1cc(-c2ccc3c(N)n[nH]c3c2)nc(N)n1 [GSK2258759]	21	0	0	20	0	6	6	0	0	0
Fc1cccc(COc2nnc(-c3ccc4c(c3)CCO4)o2)c1	0	0	9	19	0	0	9	9	0	0
CS(=O)(=O)c1ccc(-c2nc3n(c2-c2ccncc2)CCC3)cc1 [SKF-105942]	9	0	0	0	100	28	17	0	4	0
O=C(Nc1ccccc1)Nc1cccc(Oc2ccc3nccn3n2)c1	0	0	0	76	0	12	4	0	2	0
Cc1nnc(-c2ccc3occ(-c4ccc(S(C)=O)cc4)c3c2)[nH]1 (centres unmarked)	0	0	0	0	0	0	0	0	12	0
